Screening data deposited in PubChem by National Center for Advancing Translational Sciences (NCATS).
HT1080 IDH1KD tx = HT-1080 IDH1 knockdown cell toxicity (counter line). HT-1080 IDH1 knockdown viability, ATP luminescence, 48 h. Potency, µM (doses to about 46.1 µM), without a hit: top-dose activity, negative = toxicity, most hits filed as cytotoxic. 360,000 tested, 2% active. AID 686971;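 also: potency is read from the fitted curve at half-maximal effect; 0% = DMSO wells and -100% = cell-free medium wells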
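In this qHTS, HT-1080 cells depleted of IDH1 are exposed for 48 h at 37 °C to compound titrations. Toxicity is scored from CellTiter-Glo luminescence, with DMSO as full viability and medium alone as none.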
DT40 TDP1 no CPT = qHTS for Inhibitors of human tyrosyl-DNA phosphodiesterase 1 (TDP1): qHTS in cells in absence of CPT; AID 686978, 2013; 420,000 tested, 15% active; Potency, µM (series often up to 46.2 µM), for the others: at the highest dose activity change, negative = growth inhibition, hits mostly inhibitors; DT40 Tdp1-/- hTDP1 cells, no CPT, ATP luminescence, 48 h; also: potency is read from the fitted curve at half-maximal effect; nearly all actives have a fitted effect of over 55% in size
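Luminescent ATP content (CellTiter-Glo) served as the growth readout. Knockout chicken DT40 cells expressing human TDP1 were exposed to compounds without camptothecin for a minimum 48 hr at 37 °C.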
IL-1B inflam inh = blocks inflammasome-driven IL-1 beta release | activity change, % at 57.5 µM | AID 743279 | 360,000 tested, 4.7% active | THP-1 LPS/ATP IL-1B secretion, AlphaLISA, 16 h; active compounds read low; in the data active = activity change below about -50%; inconclusive = mostly about -30% to -49%
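Secreted IL-1B measured by AlphaLISA bead assay after 16 h compound exposure of THP-1 cells; compounds (final up to 57.5 uM) added 1 h before LPS (250 ng/mL) and ATP (1.25 mM) stimulation; lower signal means less secretion.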
HT1080NT lethal = kills 2HG-producing HT-1080-NT fibrosarcoma cells. HT-1080-NT fibrosarcoma viability, CellTiter-Glo ATP luminescence, 48 h. 360,000 tested, 1.6% active. Potency, µM (series often up to 46.1 µM), without a hit: top-dose activity, negative = less viability, actives largely listed as cytotoxic. AID 686970;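 also: NT is the 2HG producing partner of a matched IDH1 knockdown line; potency is read from the fitted curve at half-maximal effect; 0% = DMSO-treated cells and -100% = media-only wells without cells; nearly all actives have a fitted effect of over 55% in size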
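Toxicity toward the 2HG-producing NT line was scored as %Activity, normalised to DMSO and no-cell wells, from CellTiter-Glo luminescence after 48 hours' treatment.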
DT40 TDP1 CPT = DT40-hTDP1 cell growth loss with CPT | chicken DT40 Tdp1-/-;hTDP1 cells + 20 nM CPT, ATP luminescence, 48 h | Potency, µM (series often up to 46.2 µM), inactives show at the top dose activity change, negative = growth inhibition, actives largely listed as inhibitors | 420,000 tested, 12% active | AID 686979; also: potency is read from the fitted curve at half-maximal effect; nearly all actives have a fitted effect of over 55% in size
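Cell growth measured by CellTiter-Glo luminescence after a minimum 48 h, 37 C compound exposure with 20 nM CPT in Tdp1-knockout DT40 cells stably expressing hTDP1, seeded 400/well; qHTS titration format.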
* = called active by the depositor; ? = inconclusive; . = no result given; [ ] = another dose, or the depositor's remark. The list is not random: actives were taken first. Their share in the collection is about 19%. Unless noted, calls follow the shape of the dose curve; as a rule, active = well fitted curve in the direction sought with a large enough effect; inconclusive = small, poorly fitted or top-dose-only effect, or another doubt; inactive = no such curve, though single readings can be large; an effect the other way counts as inactive or inconclusive. Unless noted, % is scaled to controls: 0 for no effect and ±100 for the full control effect.

SMILES	HT1080 IDH1KD tx	DT40 TDP1 no CPT	IL-1B inflam inh	HT1080NT lethal	DT40 TDP1 CPT
Cc1noc(C)c1S(=O)(=O)Nc1ccc2c(c1)C(=O)N([C@H](C)CO)C[C@H](C)[C@H](CN(C)C(=O)NC(C)C)OCCCC[C@@H](C)O2	2%	-3%	-12	4%	2%
COc1cccc(CNCCCSc2nnnn2C)c1	.	-7%	.	.	-3%
CCOC(=O)c1c(C)oc2nc(C)nc(NCCCN3CCN(c4ccc(F)cc4)CC3)c12	.	21µM*	.	.	21µM*
c1ccc(-c2cn(C[C@H]3CC[C@@H]([C@@H]4CC[C@H](Cn5cc(-c6ccccc6)nn5)O4)O3)nn2)cc1	-17%	?	-14	-11%	26µM*
CCOc1ccc(/C=N/NC(=O)c2ccc(CSc3nc4ccccc4[nH]3)cc2)cc1	?	23µM*	21	?	23µM*
O=[N+]([O-])c1cc2c(cc1Br)CCN2	-5%	-13%	8	3%	12%
O=C(NC(c1ccc(Cl)cc1)c1cnccn1)C1CCN(CCCOc2ccccc2)CC1 (configuration not stated)	?	21µM*	-58*	?	23µM*
COc1ccc(S(=O)(=O)Nc2ccccc2OC)cc1NC(=O)Cc1cccs1	-2%	21µM*	0	0%	?
COc1ccc(N(C(=O)c2ccco2)C(C(=O)NC2CCCC2)c2ccccc2)cc1 (configuration not stated)	0%	?	-8	-1%	?
CCN1CCN(Cc2c(O)ccc3c(C)c(-c4ccccc4)c(=O)oc23)CC1	.	16µM*	.	.	?
O=C1CC(Sc2nnnn2-c2ccccc2)C(=O)N1c1cccc(Cl)c1 (configuration not stated)	?	3.7µM*	-7	?	1.3µM*
CC1=CC(=O)Nc2ccccc2S1	-6%	?	-6	-3%	?
Cc1cccc(-c2nnc(SCC(=O)N3c4ccccc4CCc4ccccc43)n2C)c1	1%	23µM*	-56*	1%	?
CCOc1ccc(S(=O)(=O)Nc2cccc(C(=O)N(C)CC(=O)Nc3ccc(OC)cc3)c2)cc1	-6%	-30%	5	-3%	-26%
O=S(=O)(CC(CN1CCCC1)N1CCCC1)c1ccc2ccccc2c1 (configuration not stated)	23µM*	4.6µM*	-107*	16µM*	3.3µM*
Cc1c(-c2ccc(O)cc2)nn(-c2ccc(O)cc2)c1-c1ccc(OCCN2CCCCC2)cc1	.	30µM*	.	.	19µM*
COc1ccc(NC2=C(Cl)C(=O)N(c3ccccc3)C2=O)c(OC)c1	6%	8%	-22	12%	18µM*
CCc1ccccc1NC(=O)CCc1nc(-c2ccc(C)cc2)no1	-14%	-10%	-7	-13%	-20%
COC(=O)[C@@]12C[C@@H](CC(=O)NCCC(C)C)C(=O)N(Cc3ccco3)C1=CCC(C)(C)C2	-2%	?	-18	3%	?
Cc1ccc(CCNc2ncnc3onc(-c4ccc(F)cc4)c23)cc1	.	2%	.	.	-1%
Cc1ccc(N2CN(CCc3ccccc3)CNC2=S)cc1	10%	-24%	12	1%	-7%
Cn1ccnc1C(=O)Cc1ccc([N+](=O)[O-])cc1	-2%	-23%	-4	5%	9%
CCCn1c(C2CCCN2c2nc(-c3ccc(C)cc3)cs2)nc2ccccc21 (configuration not stated)	?	?	27	?	?
NC(c1ccccc1)c1csc(NC(=O)Nc2cccc(Cl)c2)n1 (configuration not stated)	16µM*	?	-104*	21µM*	?
CCOc1ccc(/C=C2\SC(N3CCc4ccccc4C3)=NC2=O)cc1	-22%	21µM*	-54*	?	29µM*
SMILES	HT1080 IDH1KD tx	DT40 TDP1 no CPT	IL-1B inflam inh	HT1080NT lethal	DT40 TDP1 CPT
C=CCn1c(-c2cc(-c3ccccc3)sc2N)n[nH]c1=S	16%	?	13	10%	11%
COC(=O)c1cc2sccc2n1CC(=O)Nc1cc(Cl)ccc1OC	.	10µM*	.	.	12µM*
COc1cc(NC(=O)Nc2nc(C(N)Cc3ccc(C(F)(F)F)cc3)cs2)cc(OC)c1OC (configuration not stated)	18µM*	12µM*	-30	21µM*	12µM*
N#Cc1ccc(CN2CCCC3(CCN(C(=O)c4ccncc4)CC3)C2)cc1	.	-12%	.	.	-1%
Cc1cccc(CN(C)C)c1CC(O)(c1ccccc1)c1ccccc1	-3%	?	-4	-2%	?
CCOC(=O)/C(C#N)=C1\CC2CCC1(C)C2(C)C (configuration not stated)	2%	?	20	4%	-26%
Cc1cc(N2CCC(C(=O)Nc3ccc(Cl)cc3)CC2)n2nc(C)c(-c3ccc(Cl)cc3)c2n1	.	4%	.	.	-3%
COc1ccnc(Oc2ccc(F)cc2)c1C(=O)N/C=N/OCc1ccc(Cl)cc1Cl	0%	?	-13	-5%	-8%
CN(C)CCNC(=O)c1cccc2nc3cccc(F)c3nc12	7.3µM*	0.26µM*	-116*	?	0.082µM*
CCOc1ccc(C2c3c(oc4ccc(C)cc4c3=O)C(=O)N2c2nc(C)c(C)s2)cc1OC (configuration not stated)	.	7.3µM*	.	.	?
Cn1c(Cn2c(=O)sc3ccccc32)nnc1SCC(=O)NC1CCCC1	1%	-9%	-15	16%	16µM*
COc1ccc(-c2nc3cc(NC(=O)Cc4ccc(OC)c(OC)c4)ccc3o2)cc1	-11%	?	?	-7%	?
CC(C)(C)OC(=O)N1CCC(c2c(C(=O)NCCN3CCc4ccccc4C3)cnn2-c2ccc(F)cc2F)CC1	.	12µM*	.	.	21µM*
Cc1ccc(C)c(CN2C(=O)c3ccccc3S(=O)c3ccc(C(=O)NCCc4ccc(Cl)cc4)cc32)c1 (configuration not stated)	.	7.3µM*	.	.	13µM*
